# Screening data as filed in PubChem BioAssay.
# MITF act: MITF TRPM1 promoter activation in melanoma cells; AID 588334; activation, % at 12.5 µM; hit rate 0.75% among 300,000; SK-MEL-5 TRPM1-promoter luciferase, 24 h; % of positive control, neutral wells = 0;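 active means mean activation of at least 80% with every replicate also reaching 80%; inconclusive means mean reaches 80% but some replicate falls short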;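 further: 0% = neutral control wells and 100% = parthenolide positive control wells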
# EWS-Fli inh: inhibitors of EWS/Fli oncoprotein transcriptional activity. hit rate 0.67% among 350,000. A673 NR0B1-luciferase reporter, viability-normalised. inhibition, % at 12.6 µM;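 active means mean inhibition of at least 50% after viability correction, with every replicate also passing that limit; inconclusive means mean reaches 50% but only one of two replicates passes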;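 further: firefly luciferase signal divided by Alamar Blue viability fluorescence both relative to DMSO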
# Wnt act: activates Wnt/beta-catenin signaling in a reporter cell assay; activator, plate reader; activation, % at 9.35 µM; hit rate 1.2% among 300,000; in the data active means activation above about 30%, passing the limit was not always enough; inconclusive means no clear call, values can overlap the other calls;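 further: 0% = neutral control wells and 100% = positive control wells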
# esBAF inh: SWI/SNF esBAF complex inhibition. mouse ES cells, Bmi1-luciferase knock-in reporter, 24 h; 100% = twice the neutral-well signal. reporter increase, % at 12.5 µM. hit rate 2% among 350,000. AID 602393; in the data active means activation above about 40%; inconclusive means no clear call, values can overlap the other calls;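 further: 0% = median of the plate's neutral control wells and 100% = double that signal; a rise in the Bmi1 reporter signal indicates esBAF inhibition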
# TRPM1 prom inh: inhibitors of MITF-driven TRPM1 promoter in melanoma cells; SK-MEL-5 TRPM1 promoter luciferase, 24 h; inhibition, % at 12.5 µM; hit rate 0.83% among 330,000;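 active means mean inhibition across replicates of 60% or more, whatever share of single replicates reaches that level; inconclusive means some that reach 60%, reason not given; inactive means mean inhibition across replicates below 60%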
# PAX8 reporter: inhibitors of PAX8 transcriptional activity in RMG-I cells. RMG-I TPO-luciferase reporter, SteadyGlo, 24 h. inhibition, % at 12.6 µM. hit rate 1.2% among 360,000;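 active means mean replicate inhibition at least 60% with every replicate also reaching 60%; inconclusive means only one of the two criteria is met; inactive means mean below 60% and not all replicates reaching 60%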;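 further: luciferase light reporting Pax8 driven TPO promoter activity; plate controls were median of neutral control wells for no effect and mitoxantrone controls for full effect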
# Active calls of the source: *; ? = inconclusive; / = no result given. Rows were chosen to be rich in hits. Some 4% of all compounds tested hit in one or more screens of this group.
SMILES,MITF act,EWS-Fli inh,Wnt act,esBAF inh,TRPM1 prom inh,PAX8 reporter
O=C(c1ccc([N+](=O)[O-])cc1)N1CCCC1,8,6,-1,/,-3,11
CCOC(=O)C1=C(C)N=c2s/c(=C/c3ccc(OCC(=O)O)c(OC)c3)c(=O)n2C1c1ccc(Cl)cc1 (centres undefined),/,8,0,/,5,20
CO[C@H]1CN(C)C(=O)c2ccc(NC(=O)C3CC3)cc2OC[C@@H](C)N(C)C[C@@H]1C,/,18,/,0,/,-15
CN(C(=O)c1cccc(COc2ccc(Cl)cc2Cl)c1)c1ccccc1,38,/,/,72*,-35,-135
CN(C(=O)c1cccc(NC(=O)Cc2ccc(NC(=O)C3CCCN(C(=O)CCc4ccccc4)C3)cc2)c1)C1CCC1 (centres undefined),-63,2,-2,-24,62*,38
Oc1ccc2c(c1)oc1cc(O)ccc12,6,/,/,16,1,/
COc1ccc2nc(-c3ccccc3)nc(SC)c2c1,27,-35,12,47*,-29,-29
Cc1sc(NC(=O)CSC2=NCCS2)nc1-c1ccccc1,-7,/,/,/,9,/
C[C@@H]1CN([C@@H](C)CO)C(=O)c2cccc(NS(=O)(=O)c3ccc(F)cc3)c2O[C@@H]1CN(C)Cc1ccc(-c2ccccc2)cc1,/,22,/,5,/,75*
CNC[C@@H]1Oc2c(NS(=O)(=O)c3ccc(F)cc3)cccc2C(=O)N([C@H](C)CO)C[C@H]1C,/,11,/,-6,/,-7
C[C@@H]1CN([C@H](C)CO)C(=O)c2cc(NC(=O)C3CCCCC3)ccc2O[C@@H](C)CCCCO[C@@H]1CN(C)C(=O)Cc1ccccc1,/,-91,/,0,/,2
C[C@@H]1CCCCO[C@H](CN(C)C(=O)C2CCCCC2)[C@H](C)CN([C@@H](C)CO)C(=O)c2cc(NC(=O)CCC(F)(F)F)ccc2O1,/,10,/,5,/,/
Nc1nc(-c2ccc3c(c2)OCCO3)cs1,?,/,/,51*,-75,/
C[C@@H]1CN([C@H](C)CO)C(=O)c2cccc(NC(=O)c3ccncc3)c2O[C@H]1CN(C)Cc1ccc(Cl)c(Cl)c1,/,-4,/,2,/,61*
CCN(CC)CCNC(=O)c1ccc(NC(=O)c2cc(-c3ccco3)nc3ccccc23)cc1,-67,/,-1,1,70*,-19
COc1cccc2sc(Nc3nc4ccc(NC(C)=O)cc4s3)nc12,-7,-3,8,48*,5,0
CCNC(=S)NNC(=O)c1cc(-c2ccc(OCC)cc2)nc2ccccc12,-22,71*,-2,-64,22,/
Cc1oc(-c2ccccc2)cc1C(=O)Nc1cccc(C(=O)O)c1,2,/,/,16,-2,/
COc1ccc(-c2c[n+](CC(=O)c3cccs3)c3n2CCC3)cc1,/,9,0,/,17,15
COc1ccc2c3c([nH]c2c1)[C@@H](CO)N(Cc1ccccc1)CC31CCN(C(=O)Nc2cccc(F)c2)CC1,/,10,/,/,/,/
COc1cc([N+](=O)[O-])cc(/C=N/NC(=O)c2ccc(C)nc2)c1O,2,/,-6,/,1,3
COc1ccc(NC(=O)N(C)C[C@@H]2Oc3c(NC(=O)c4cc(C)nn4C)cccc3C(=O)N([C@H](C)CO)C[C@@H]2C)cc1,/,/,/,1,/,-2
C[C@@H]1CCCCO[C@H](CN(C)Cc2ccccc2)[C@@H](C)CN([C@H](C)CO)C(=O)c2cc(NC(=O)Nc3ccc(C(F)(F)F)cc3)ccc2O1,/,-8,/,-3,/,7
C[C@H](CO)N1C[C@H](C)[C@H](CN(C)Cc2ccc(Oc3ccccc3)cc2)Oc2ccc(N(C)C)cc2CC1=O,/,2,/,-2,/,16
COc1ccccc1/C=C/C(=O)Nc1ccc2c(c1)CCC2,114*,/,28,/,-112,-22
SMILES,MITF act,EWS-Fli inh,Wnt act,esBAF inh,TRPM1 prom inh,PAX8 reporter
Cc1ccc2nc(SCC(=O)c3ccc4c(c3)OCO4)[nH]c2c1,-1,/,/,20,4,/
CCc1cccc(NC(=O)CSc2nc(C)cs2)c1,/,2,-3,82*,/,-13
Cc1cccc(C(=O)OCC(=O)Nc2ccc3c(c2)OCCO3)c1,12,-1,8,-1,-13,-32
Cc1ccc(-c2noc(-c3cccs3)n2)cc1,17,-9,25,-30,-13,/
Cc1cc2[nH]c3c(c[n+](C)c4ccccc34)c2cc1C,-100,82*,-9,/,101*,111*
COc1ccc(Nc2nc3[nH]c(=O)cc(O)c3s2)cc1,0,-3,-2,/,2,27
Cc1noc(C)c1NC(=O)N(C)C[C@H]1Oc2c(NC(=O)Nc3ccc(C(F)(F)F)cc3)cccc2C(=O)N([C@@H](C)CO)C[C@H]1C,/,7,/,-2,/,/
Cn1cc(Br)c(C(=O)N/N=C/c2cc3c(cc2Cl)OCO3)n1,89*,/,28,47*,-91,-122
CCOC(=O)CN(C(=O)CSc1nnc(-c2ccncc2)n1CCCN(C)C)c1ccccc1,/,/,36*,/,13,9
CC1CCN(C(=O)COC(=O)c2c[nH]c3ccccc23)CC1,63,-51,8,57*,-55,-93
CO[C@H]1CN(C)C(=O)c2cc(NS(=O)(=O)c3ccc(C)cc3)ccc2OC[C@@H](C)N(Cc2nccs2)C[C@@H]1C,/,15,/,8,/,12
Cc1ccc(NC(=O)C(=O)NCC2OCCc3ccccc32)cc1 (centres undefined),20,-6,1,15,-24,-19
O=C(COc1ccc(/C=N/NC(=O)C(=O)N2CCCCCC2)cc1)Nc1ccccc1Cl,26,-41,-1,/,-31,78*
C[C@@H]1CN([C@@H](C)CO)C(=O)c2cccc(NC(=O)C3CCCCC3)c2O[C@@H]1CN(C)C(=O)Nc1ccc(F)cc1,/,-14,/,-1,/,/
C[C@H]1CN([C@@H](C)CO)C(=O)c2cccc(NC(=O)C3CCOCC3)c2O[C@H]1CN(C)CC1CC1,/,-5,/,0,/,1
CCOc1ccc(N=c2scc(-c3ccc(OC)cc3)n2CCO)cc1,-10,/,-3,14,12,-14
Cc1ccc(/C=N/NC(=O)c2nn(C)cc2Cl)cc1,68,/,/,/,-62,-135
O=C(O)c1cc(N/N=C/c2ccc(-c3ccccc3)cc2)ccc1Cl,8,-47,48*,?,-9,-48
Nc1ccc2cc3[nH]c4cc(N)ccc4c3nc2c1,-82,42,5,-81,83*,90*
